# According to the supplement of paper PMC10849652:
# Targets with a hit are over-represented here; the source holds about 8,800 in all. About 0.5% of all pairs of compound and target were hits. A number with no mark means an inactive call.
# Compound: CC[C@@H]1C(=O)N(C)c2cnc(Nc3ccc(C(=O)N[C@H]4CC[C@H](N5CCN(CC6CC6)CC5)CC4)cc3OC)nc2N1C(C)C [volasertib]
# Test: log2 fold change, soluble protein after heating vs DMSO (PISA); higher = thermal stabilisation; K562 lysate, 10 uM; active = over 0.2 and 3.5 SD of the protein, either way, in both replicates (recomputed)
# Outline: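 Following dounce homogenisation of K562 pellets in PBS pH 7.4 with 1 mM MgCl2, crude extract at 1 mg/mL protein was incubated for 30 min with 10 μM compound. Aliquots were then heated for 3 min over 48°C-58°C and pooled, NP-40 was added to 0.5% at 4°C, and soluble protein was recovered as the supernatant at 21,000xg for 90 min. Channel-sum-equalised TMTpro 16plex LC-MS/MS quantified this protein. Each value, from duplicates, is a log-two fold change in thermal stability relative to solvent controls.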
# Sequence of UniProt P05771 (P05771 whole entry, looked up): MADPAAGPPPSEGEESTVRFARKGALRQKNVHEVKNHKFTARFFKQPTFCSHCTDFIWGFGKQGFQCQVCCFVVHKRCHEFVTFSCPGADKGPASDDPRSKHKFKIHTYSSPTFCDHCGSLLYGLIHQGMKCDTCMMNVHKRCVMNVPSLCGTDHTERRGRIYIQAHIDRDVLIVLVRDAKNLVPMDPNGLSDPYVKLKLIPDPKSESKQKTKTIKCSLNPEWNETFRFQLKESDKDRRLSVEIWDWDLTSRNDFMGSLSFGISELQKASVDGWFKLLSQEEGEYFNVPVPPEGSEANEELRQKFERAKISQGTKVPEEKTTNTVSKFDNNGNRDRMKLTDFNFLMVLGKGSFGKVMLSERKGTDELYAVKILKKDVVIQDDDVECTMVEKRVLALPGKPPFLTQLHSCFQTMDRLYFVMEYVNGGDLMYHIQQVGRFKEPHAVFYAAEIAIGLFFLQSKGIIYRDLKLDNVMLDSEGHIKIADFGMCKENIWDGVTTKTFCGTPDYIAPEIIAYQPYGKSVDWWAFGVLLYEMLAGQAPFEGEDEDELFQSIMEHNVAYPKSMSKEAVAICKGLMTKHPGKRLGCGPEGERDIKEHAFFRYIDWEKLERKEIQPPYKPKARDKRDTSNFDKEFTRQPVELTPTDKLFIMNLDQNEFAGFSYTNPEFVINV
# Sequence of UniProt Q8WUM4 (Q8WUM4 whole entry, looked up): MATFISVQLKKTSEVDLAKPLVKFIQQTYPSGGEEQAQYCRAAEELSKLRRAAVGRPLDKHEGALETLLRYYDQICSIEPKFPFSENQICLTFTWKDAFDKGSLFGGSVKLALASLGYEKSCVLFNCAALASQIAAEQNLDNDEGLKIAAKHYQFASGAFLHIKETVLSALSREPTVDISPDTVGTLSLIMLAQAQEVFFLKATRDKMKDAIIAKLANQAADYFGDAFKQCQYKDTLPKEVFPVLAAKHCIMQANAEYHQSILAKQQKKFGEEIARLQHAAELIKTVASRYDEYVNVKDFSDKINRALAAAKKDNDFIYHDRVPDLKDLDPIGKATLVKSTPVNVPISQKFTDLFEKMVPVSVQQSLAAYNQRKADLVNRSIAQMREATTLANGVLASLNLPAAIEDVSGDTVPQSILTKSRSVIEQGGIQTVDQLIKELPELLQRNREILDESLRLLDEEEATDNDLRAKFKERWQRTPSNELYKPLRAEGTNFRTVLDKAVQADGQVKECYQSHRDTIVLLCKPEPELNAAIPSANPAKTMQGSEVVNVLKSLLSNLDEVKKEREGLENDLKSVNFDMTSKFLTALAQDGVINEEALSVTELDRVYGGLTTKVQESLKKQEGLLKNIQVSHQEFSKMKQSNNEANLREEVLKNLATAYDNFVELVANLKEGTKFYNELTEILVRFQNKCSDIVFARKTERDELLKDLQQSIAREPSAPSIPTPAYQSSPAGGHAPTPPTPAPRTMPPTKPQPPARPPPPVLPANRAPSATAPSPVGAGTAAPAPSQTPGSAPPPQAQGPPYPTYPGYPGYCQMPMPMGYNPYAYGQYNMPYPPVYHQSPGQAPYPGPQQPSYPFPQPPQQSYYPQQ
# Sequence of UniProt P46020 (P46020 whole entry, looked up): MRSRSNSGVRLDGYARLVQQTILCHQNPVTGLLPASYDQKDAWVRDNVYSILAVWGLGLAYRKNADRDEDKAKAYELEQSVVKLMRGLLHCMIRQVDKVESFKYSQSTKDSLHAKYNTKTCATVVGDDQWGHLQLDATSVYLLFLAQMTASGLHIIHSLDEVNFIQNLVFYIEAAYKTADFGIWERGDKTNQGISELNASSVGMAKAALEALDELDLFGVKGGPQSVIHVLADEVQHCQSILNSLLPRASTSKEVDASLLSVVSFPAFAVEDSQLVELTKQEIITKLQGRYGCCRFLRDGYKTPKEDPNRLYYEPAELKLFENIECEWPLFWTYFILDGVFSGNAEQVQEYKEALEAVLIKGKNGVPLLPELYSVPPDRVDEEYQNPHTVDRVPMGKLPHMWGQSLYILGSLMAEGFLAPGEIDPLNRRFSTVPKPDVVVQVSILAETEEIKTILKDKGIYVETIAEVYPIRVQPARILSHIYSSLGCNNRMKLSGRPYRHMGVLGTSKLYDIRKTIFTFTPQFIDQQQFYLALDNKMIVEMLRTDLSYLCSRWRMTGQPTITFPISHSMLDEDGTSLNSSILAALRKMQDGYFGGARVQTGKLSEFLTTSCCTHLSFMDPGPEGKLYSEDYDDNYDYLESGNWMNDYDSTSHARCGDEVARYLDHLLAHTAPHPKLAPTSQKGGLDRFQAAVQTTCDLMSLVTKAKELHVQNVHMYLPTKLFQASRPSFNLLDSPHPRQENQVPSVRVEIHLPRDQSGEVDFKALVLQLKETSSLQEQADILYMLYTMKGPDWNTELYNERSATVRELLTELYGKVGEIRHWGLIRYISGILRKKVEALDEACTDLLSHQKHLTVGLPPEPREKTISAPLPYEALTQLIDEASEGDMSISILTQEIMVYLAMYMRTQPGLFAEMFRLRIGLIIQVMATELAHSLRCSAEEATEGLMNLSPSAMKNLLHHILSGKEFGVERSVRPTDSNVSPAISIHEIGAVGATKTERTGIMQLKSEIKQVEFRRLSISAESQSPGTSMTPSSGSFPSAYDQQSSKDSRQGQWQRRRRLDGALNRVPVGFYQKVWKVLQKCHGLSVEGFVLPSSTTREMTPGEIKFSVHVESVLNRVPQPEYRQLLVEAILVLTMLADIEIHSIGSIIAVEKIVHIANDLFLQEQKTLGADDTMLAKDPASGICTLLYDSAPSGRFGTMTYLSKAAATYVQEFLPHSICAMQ
# Sequence of UniProt Q9HBH1 (Q9HBH1 whole entry, looked up): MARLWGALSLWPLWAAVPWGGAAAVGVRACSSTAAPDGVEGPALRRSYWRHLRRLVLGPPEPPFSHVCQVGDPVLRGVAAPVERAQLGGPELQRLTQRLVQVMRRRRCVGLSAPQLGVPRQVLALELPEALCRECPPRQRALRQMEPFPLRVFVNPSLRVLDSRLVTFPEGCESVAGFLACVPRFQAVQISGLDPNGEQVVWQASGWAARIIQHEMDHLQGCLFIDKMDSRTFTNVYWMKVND
# Sequence of UniProt P15735 (P15735 whole entry, looked up): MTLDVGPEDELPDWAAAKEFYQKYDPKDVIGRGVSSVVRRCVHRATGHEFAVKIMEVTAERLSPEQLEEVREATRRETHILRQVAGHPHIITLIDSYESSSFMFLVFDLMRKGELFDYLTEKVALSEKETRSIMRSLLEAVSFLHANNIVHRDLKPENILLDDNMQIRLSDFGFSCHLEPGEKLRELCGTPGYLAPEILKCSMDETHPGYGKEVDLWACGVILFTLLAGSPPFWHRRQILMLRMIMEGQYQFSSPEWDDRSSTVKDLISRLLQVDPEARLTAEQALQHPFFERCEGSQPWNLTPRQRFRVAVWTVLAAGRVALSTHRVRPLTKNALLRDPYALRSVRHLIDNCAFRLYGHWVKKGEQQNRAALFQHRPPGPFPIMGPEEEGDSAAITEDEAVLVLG
# Sequence of UniProt Q9NXJ5 (Q9NXJ5 whole entry, looked up): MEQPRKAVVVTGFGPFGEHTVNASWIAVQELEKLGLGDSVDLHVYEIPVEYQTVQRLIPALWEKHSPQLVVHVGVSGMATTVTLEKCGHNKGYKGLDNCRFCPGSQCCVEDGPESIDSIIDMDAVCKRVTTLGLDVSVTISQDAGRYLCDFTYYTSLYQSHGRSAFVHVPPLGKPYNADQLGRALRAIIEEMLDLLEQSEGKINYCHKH
# Sequence of UniProt O00541 (O00541 whole entry, looked up): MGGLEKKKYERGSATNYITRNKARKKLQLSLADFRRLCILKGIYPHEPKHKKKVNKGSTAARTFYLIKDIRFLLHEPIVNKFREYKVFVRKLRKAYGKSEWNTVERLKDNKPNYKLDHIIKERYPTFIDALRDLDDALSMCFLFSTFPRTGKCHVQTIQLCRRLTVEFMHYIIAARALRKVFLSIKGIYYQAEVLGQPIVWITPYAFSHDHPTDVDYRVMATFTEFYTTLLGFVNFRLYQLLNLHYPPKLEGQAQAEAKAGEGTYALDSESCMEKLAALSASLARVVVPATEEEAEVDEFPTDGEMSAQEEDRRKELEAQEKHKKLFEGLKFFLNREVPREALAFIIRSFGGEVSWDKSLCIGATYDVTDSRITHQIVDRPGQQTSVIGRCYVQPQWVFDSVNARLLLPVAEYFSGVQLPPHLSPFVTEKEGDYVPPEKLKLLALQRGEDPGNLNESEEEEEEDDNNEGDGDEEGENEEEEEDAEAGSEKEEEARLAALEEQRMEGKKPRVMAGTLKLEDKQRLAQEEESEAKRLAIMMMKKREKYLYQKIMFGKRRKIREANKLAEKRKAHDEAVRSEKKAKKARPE
# Sequence of UniProt Q8N4L2 (Q8N4L2 whole entry, looked up): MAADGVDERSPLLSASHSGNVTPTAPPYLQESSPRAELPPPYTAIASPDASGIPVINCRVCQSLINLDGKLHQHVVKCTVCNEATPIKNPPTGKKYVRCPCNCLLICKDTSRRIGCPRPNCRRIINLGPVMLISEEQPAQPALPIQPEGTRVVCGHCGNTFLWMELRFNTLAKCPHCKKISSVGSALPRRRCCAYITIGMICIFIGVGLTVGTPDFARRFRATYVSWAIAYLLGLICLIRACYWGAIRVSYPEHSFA
# Sequence of UniProt P28065 (P28065 whole entry, looked up): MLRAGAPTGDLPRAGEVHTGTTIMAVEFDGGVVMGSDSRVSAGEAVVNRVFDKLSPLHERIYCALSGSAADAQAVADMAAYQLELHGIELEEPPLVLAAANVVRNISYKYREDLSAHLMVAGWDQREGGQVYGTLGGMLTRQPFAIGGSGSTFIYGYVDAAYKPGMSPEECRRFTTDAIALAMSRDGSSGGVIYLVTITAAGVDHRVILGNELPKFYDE
# Sequence of UniProt O43741 (O43741 whole entry, looked up): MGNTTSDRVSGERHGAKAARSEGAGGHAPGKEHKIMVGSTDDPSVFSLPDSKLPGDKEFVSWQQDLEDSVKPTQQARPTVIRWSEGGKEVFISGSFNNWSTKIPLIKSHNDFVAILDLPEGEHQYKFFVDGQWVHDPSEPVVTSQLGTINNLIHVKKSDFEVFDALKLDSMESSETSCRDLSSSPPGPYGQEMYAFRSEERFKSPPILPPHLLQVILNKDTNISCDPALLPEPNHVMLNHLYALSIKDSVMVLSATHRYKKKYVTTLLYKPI
row,Target,log2 fold change
1,PPP2R5C isoform 5 (UniProt Q13362),0.014
2,PLXNB2 (UniProt O15031),-0.021
3,PRKCSH isoform 2 (UniProt P14314),-0.052
4,PCBP2 (UniProt H3BRU6),0.036
5,PRMT8 (UniProt Q9NR22),-0.009
6,PDF (UniProt Q9HBH1),-0.004
7,PIP4K2B (UniProt P78356),0.092
8,PUF60 (UniProt Q9UHX1),0.003
9,PI4KA (UniProt P42356),-0.064
10,PRKAR2B (UniProt P31323),-0.043
11,PRKAB2 (UniProt O43741),-0.05
12,PTPN23 (UniProt Q9H3S7),-0.042
13,PSMB9 (UniProt P28065),0.028
14,POLR2M (UniProt P0CAP2),-0.024
15,POGK (UniProt Q9P215),0.033
16,POLD1 (UniProt P28340),-0.005
17,PDCD6IP (UniProt Q8WUM4),0.006
18,PRKCB isoform 2 (UniProt P05771),-0.062
19,POLR2F (UniProt P61218),0.036
20,PGPEP1 (UniProt Q9NXJ5),-0.027

row,Target,log2 fold change
1,PHKG2 (UniProt P15735),0.073
2,PIK3R2 (UniProt O00459),-0.003
3,PGGT1B (UniProt P53609),0.1
4,PCF11 (UniProt O94913),-0.029
5,PIP4P2 (UniProt Q8N4L2),0.01
6,PRKACB isoform 2 (UniProt P22694),-0.01
7,PRKCD (UniProt Q05655),-0.041
8,PRKAR2A (UniProt P13861),-0.013
9,PSTPIP2 (UniProt Q9H939),-0.037
10,PUS1 (UniProt Q9Y606),-0.077
11,PWP1 (UniProt Q13610),-0.004
12,PWP2 (UniProt Q15269),-0.013
13,PHKA1 (UniProt P46020),-0.074
14,PICALM (UniProt Q13492),0.014
15,PES1 (UniProt O00541),-0.04
16,PLEKHO2 (UniProt Q8TD55),0.151
17,PPOX (UniProt P50336),-0.007
18,PRIM2 (UniProt P49643),-0.048
19,PHGDH (UniProt O43175),-0.025
